Shown are actives, neighbours in structure and some others; about 12% of the full set was active somewhere.
Sm TGR inh = S. mansoni TGR enzyme inhibition; Potency, µM (highest dose often 114 µM), most hits filed as inhibitors; 360,000 tested, 3% active; purified TGR, DTNB reduction, TNB absorbance 405 nm; active = well fitted inhibition curve with a large enough effect; inconclusive = small, poorly fitted or top-dose-only effect; inactive = no such curve, though single readings can be large or run the other way; note: nearly all actives have a fitted effect of over 60% in size
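Kinetic colorimetric format: TGR-catalysed, NADPH-driven DTNB reduction monitored via TNB absorbance. Enzyme dispensed at 20 nM; compound exposure 15 min at room temperature before reaction start.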
Cycloheximide cs = affects cycloheximide protein synthesis inhibition readout, counter-screen; cell reporter, cycloheximide protein synthesis inhibition counterscreen; max response, %; 300,000 tested, 12% active; AID 2314; in the data active = max response mostly above about 13%, no sharp cut-off; inactive = mostly below about 14%; note: read at 38.3 µM for the half of the compounds with a filed dose
Shiga inhibitor = blocks Shiga toxin action in Vero cells; Vero cells, Shiga toxin protein synthesis inhibition reporter; inhibition, % at 38.7 µM; 290,000 tested, 9.2% active; AID 2315; in the data active = inhibition mostly above about 28%, no sharp cut-off; inactive = mostly below about 43%
FMDV antiviral = antivirals against foot and mouth disease virus; FMDV antiviral cell-based qHTS; Potency, µM (highest dose often 57.9 µM), hits mostly inhibitors; 410,000 tested, 1.2% active; AID 1159524; calls by dose curve; tested in HEK293T cells; note: read-out not given here; nearly all actives have a fitted effect of over 45% in size
Numbers stand for hits; 0 = inactive; ? = inconclusive; - = no result given; ! = not confirmed by another sample.

SMILES	Sm TGR inh	Cycloheximide cs	Shiga inhibitor	FMDV antiviral
Cc1cc(C)n(CCN(C)C(=O)CCc2nnc(CCC3CCCCC3)o2)n1	0	38	91	0
Cn1c(=O)c(-c2ccccc2)nc2cnc(N3CCOCC3)nc21	-	-	-	0
COc1cc2c(cc1OC)CN(C(=O)c1ccc(OC)c(S(=O)(=O)N3CCOCC3)c1)CC2	0	24	0	0
O=C(Nc1nc2c(Cl)ccc(Cl)c2s1)c1ccco1	0	0	0	0
CCOc1ccc(S(=O)(=O)NCC(c2ccc(N(C)C)cc2)N2CCCC2)cc1 (stereo not given)	0	-	-	0
Cc1ccc(/C=C/C(=O)Oc2ccc(C#N)cc2)o1	50.1µM	0	0	-
Cc1ccc(-c2noc(-c3ccc(N4CCOCC4)c([N+](=O)[O-])c3)n2)cc1	0	-	-	0
O=C(NC1=NCCS1)c1ccc(Cl)c(Cl)c1	0	47.5	67.9	0
Cc1nc2cc(NC(=O)Nc3ccccc3Cl)ccc2n1C	0	13.1	28.4	0
CCCc1cc2c(=O)c(-c3nc4ccccc4s3)c(COCC(=O)O)oc2cc1O	39.8µM	43.4	95.1	0
Cc1cc(NC(=O)CSCC(=O)OCc2nnc(-c3ccccc3)o2)no1	0	15.9	0	0
COc1ccc2c(c1)CC(C(=O)NCCc1ccc(S(N)(=O)=O)cc1)CO2 (stereo not given)	0	-	-	0
C/C(=N\Nc1ccc(F)cc1F)c1ccc(N2CCOCC2)cc1	?	24	0	0
Cc1ccc2c(c1)nnn2C1CCN(CC(=O)Nc2ccc(F)cc2)CC1	0	0	0	0
Cc1sc2ncnc(NCC(O)c3ccccc3)c2c1C (stereo not given)	0	23	82	0
N#Cc1cc2c(nc1SCC(=O)Nc1ccc(Cl)cc1)C1CCN2CC1	0	22.8	0	0
COc1ccc(CNC(=O)c2cc(COc3c(F)cccc3F)on2)cc1OC	0	0	0	0
CC(C)Cc1nnc(NC(=O)CCC(=O)Nc2ccccc2)s1	0	0	0	0
CN(CCOC(=O)c1ccc2c(c1)OCCO2)Cc1ccccc1	0	41	19	0
CCOC(=O)c1cnc2ccc(OC)cc2c1NCCc1ccc(OC)c(OC)c1	0	0	0	18µM!
O=C(NC(=S)Nc1ccc2c(c1)OCCO2)c1ccco1	16µM	46	100	0
Cc1ccc(CN(C(=O)COc2ccc(Cl)cc2Cl)C2CCS(=O)(=O)C2)o1 (stereo not given)	0	-	-	0
CCOC(=O)c1cccc(NC(=O)NCc2cccn2Cc2ccccc2)c1	0	-	-	0
COC(=O)c1cccc(COC(=O)c2ccc(N(C)C)cc2)c1	0	0	0	0
CN(C)/N=C/c1ccc(N2CCOCC2)cc1	0	23	0	0
SMILES	Sm TGR inh	Cycloheximide cs	Shiga inhibitor	FMDV antiviral
COc1ccc(-c2oc3cccnc3c2C#CCO)cc1	?	0	0	0
NC(=O)/C=C/C(=O)Nc1ccc(Cl)cc1	3.5µM	0	0	0
CCc1ccccc1NC(=O)Nc1ccc(F)cc1F	0	0	0	0
O=C(N/N=C/c1ccc(Cl)cc1Cl)c1cccc(F)c1	0	33	137	0
O=C(NCc1ccccn1)Nc1ccc(F)cc1F	0	0	0	0
O=C(CCl)Nc1cccc(Oc2ccccc2)c1	11µM	0	0	13µM
Oc1ccc(/C=N/NC(=S)NC2CC3CCC2C3)cc1 (stereo not given)	0	17	0	0
O=C(NCCCCc1ccccc1)Nc1ccc(F)cc1	0	0	31.1	0
Clc1ccc(Oc2cnc3ccccc3n2)cc1	0	21	33	0
Cc1cccc2c(N3CCCC3)nc(CNS(=O)(=O)c3ccc4ccccc4c3)nc12	-	-	-	0
COCCn1c(=O)c(-c2ccc(Cl)cc2)nc2cncnc21	-	-	-	0
S=c1[nH]nc(-c2ccc(Cl)cc2Cl)n1-c1ccccc1	0	40	-	0
CCCCOC(=O)Cn1nnc2sc(-c3ccccc3)cc2c1=O	0	-	-	0
Cc1c(C(=O)NCCc2ccncc2)cnn1-c1nccc(-c2ccccc2C(F)(F)F)n1	-	-	-	0
CNc1oc(-c2cccs2)nc1S(=O)(=O)c1ccccc1	0	0	0	0
c1ccc(N2CCN(c3ccccc3)C2c2cccnc2)cc1	0	26	48	10µM
COCC(=O)Nc1c(C(=O)Nc2cccc(OC)c2)oc2ccccc12	0	47.9	58.1	0
Cc1ccc(C(=O)COC(=O)c2cc(Cl)nc3ccccc23)cc1C	0	0	0	0
CCc1ccc2c(c1)C1(NN=C(c3ccc(C)cc3)S1)C(=O)N2 (stereo not given)	0	24	74	0
CCC(=O)Nc1nnc(S(=O)(=O)N(C)Cc2ccc(Cl)cc2)s1	0	-	-	0
COc1ccccc1NC(=O)C(=O)NCC1COc2ccccc2O1 (stereo not given)	0	23.4	0	-
CC1Cc2ccccc2N1C(=O)CSc1nc2ccccc2s1 (stereo not given)	0	24.5	40.8	0
Cc1nn(C)c2c1c(C(F)(F)F)cc(=O)n2CC(=O)NCCC(C)C	0	-	-	0
COC(=O)CCSc1nc2sc3c(c2c(=O)n1Cc1ccccc1)CCC(C(C)(C)C)C3 (stereo not given)	0	-	-	0
CCOc1ccc(CCNC(=O)c2cn(CC)c3ccc(S(=O)(=O)N4CCCCCC4)cc3c2=O)cc1OCC	0	-	-	0
SMILES	Sm TGR inh	Cycloheximide cs	Shiga inhibitor	FMDV antiviral
Cc1cc(NC(=O)CSc2nnc(-c3cccc(Cl)c3)o2)no1	0	0	0	0
CSCC[C@H](NC(=O)[C@H](CC(C)C)NC(=O)CNC(=O)[C@H](Cc1ccc(O)cc1)NC(=O)[C@H](Cc1ccccc1)NC(=O)[C@H](CCCCN)NC(=O)[C@H](CC(N)=O)NC(=O)[C@@H]1CCCN1C(=O)[C@H](CC(=O)O)NC(=O)[C@H](C)NC(=O)[C@@H]1CCC(=O)N1)C(N)=O	-	0	0	-
Cc1ccc2c(CC(=O)N3CCOc4ccc(CN5C[C@@H](C)O[C@@H](C)C5)cc4C3)cc(=O)oc2c1	-	-	-	0
O=C(N/N=C/C1CC=CCC1)c1cc2ccccc2cc1O (stereo not given)	0	13	0	0
Cc1ccc(CC2CC(=O)N(Cc3ccco3)C2=O)cc1 (stereo not given)	13µM	0	0	?
COc1ccccc1Cc1nc2ccccc2nc1SCC(=O)N1CCC(C)CC1	0	-	-	0
COc1cc(OC)c(Nc2nc3ccccc3c3nncn23)cc1Cl	0	-	-	0
CC(C)c1ccc(C(=O)N(c2ccccn2)C(C)c2ccco2)cc1 (stereo not given)	0	30	90	0
Cc1nn(C(=O)CNC(=O)c2ccccc2)c(C)c1C	0	38.3	0	0
COC(=O)C(Cc1c[nH]c2ccccc12)NC(=O)COc1cccc(C)c1 (stereo not given)	0	-	-	0
O=C(COc1ccc(F)cc1Br)NCc1ccccn1	0	48	61	0
Cc1nc(-c2ccccn2)sc1C(=O)Nc1ccc(Cl)c(Cl)c1	0	26	128	0
COc1nc(NCc2cccnc2)nc(NC2CCCCC2)n1	0	71	35	0
Fc1ccc(/C=N/NC2=Nc3cccc4cccc2c34)cc1	0	43	81	0
COc1ccccc1-c1noc(-c2ccc(N3CCN(C)CC3)c([N+](=O)[O-])c2)n1	0	-	-	0
COC(=O)c1sccc1-c1ccc(C(N)=O)o1	50µM	0	0	-

Screening results as filed in PubChem BioAssay.
